We go through ten molecules from PubChem BioAssay (EPA / NIEHS).

Molecules are shown by their SMILES. Values joined by “and” are separate entries in the source; they are usually repeats but may differ in a detail not shown here. Identical values can stand only once. Records with an inconclusive call do not appear. Active and inactive are the calls of the source. The calls were made as follows, unless noted: active = hit-call score of the fitted dose curve at least 0.9, where 1 is the maximum; inconclusive = response in the unintended direction; inactive = score below 0.9.

The target of test [1] is human Peroxisome Proliferator-activated Receptor alpha (PPARa), PPARA (gene 5465) (UniProt Q07869). The test is described as follows: ATG_PPARa_TRANS: Attagene TRANS-FACTORIAL HepG2 Assay for human Peroxisome Proliferator-activated Receptor alpha (PPARa) (AID 2283001).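 As to AC50: potency for gain of reporter signal over DMSO so agonist or activator.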 Put shortly: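 HepG2, transient MRTU transfection, 24 h treatment. RT-PCR → FAM labelling → capillary electrophoresis. Fit vs DMSO, positive direction.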
human Peroxisome Proliferator-activated Receptor alpha (PPARa), PPARA (gene 5465), sequence (Q07869 whole entry, looked up): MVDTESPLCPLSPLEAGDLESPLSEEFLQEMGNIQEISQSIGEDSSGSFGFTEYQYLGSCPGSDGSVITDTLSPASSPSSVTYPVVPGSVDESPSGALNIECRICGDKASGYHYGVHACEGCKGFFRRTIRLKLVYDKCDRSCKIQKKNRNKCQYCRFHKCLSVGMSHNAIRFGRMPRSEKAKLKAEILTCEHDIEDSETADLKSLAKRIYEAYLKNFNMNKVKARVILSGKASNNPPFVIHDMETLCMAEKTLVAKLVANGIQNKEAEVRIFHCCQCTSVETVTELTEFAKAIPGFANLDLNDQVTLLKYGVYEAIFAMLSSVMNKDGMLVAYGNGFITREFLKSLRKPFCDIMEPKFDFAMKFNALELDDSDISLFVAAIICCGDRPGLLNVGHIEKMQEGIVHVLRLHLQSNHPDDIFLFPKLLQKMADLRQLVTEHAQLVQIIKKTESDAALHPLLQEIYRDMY

Read-out in test [2]: Intercellular Adhesion Molecule 1 (ICAM1), ICAM1 (gene 3383)
The test is described as follows: BSK_3C_ICAM1: BioMAP Diversity Plus: 3C Assay for Intercellular Adhesion Molecule 1 (ICAM1) Biomarker Activity (AID 2283003; active = hit-call score of the fitted dose curve at least 0.9, where 1 is the maximum; inactive = score below 0.9). The settings on record: primary human endothelial cells (HUVEC); actives raise or lower the signal. In short, it runs like this: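 Chemicals are dosed onto primary human umbilical vein endothelium (3C system). After 24 h, ICAM-1 is measured by ELISA, and responses are fitted bidirectionally relative to DMSO.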

A short description of test [3]: BSK_3C_Proliferation: Cell Proliferation Assessment in the BioMAP Diversity Plus: 3C Assay (AID 2283006; active = hit-call score of the fitted dose curve at least 0.9, where 1 is the maximum; inactive = score below 0.9;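 as to AC50: potency may reflect either rise or fall in cell number versus DMSO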). The note with it: primary human endothelial cells (HUVEC). In short, it runs like this:
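Cells (human umbilical vein endothelial, sub-confluent) receive test chemical; after 48 h they are fixed in 10% trichloroacetic acid, stained with 0.1% SRB and read at 560 nm. Activity is referenced to DMSO, fitting increases and decreases.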

Test [4] addresses human Peroxisome Proliferator-activated Receptor delta (PPARd), PPARD (gene 5467) (UniProt Q03181). The test is described as follows: ATG_PPARd_TRANS: Attagene TRANS-FACTORIAL HepG2 Assay for human Peroxisome Proliferator-activated Receptor delta (PPARd) (AID 2283002). Put shortly:
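Fluorescence from capillary electrophoresis of labelled RT-PCR reporter fragments gives the signal; DMSO sets baseline. Cells: HepG2 transiently carrying GAL4-UAS reporter units plus chimeric nuclear receptor-Gal4 proteins, exposed to chemicals for 24 h.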

Test [5] deals with Peroxisome proliferator-activated receptor gamma (Homo sapiens) (UniProt P37231). Briefly: ATG_PPARg_TRANS: Attagene TRANS-FACTORIAL HepG2 Assay for human Peroxisome Proliferator-activated Receptor-gamma (PPARg) (AID 2283007). In short, it runs like this:
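HepG2 cells transiently transfected with multiplexed GAL4-UAS reporter units and exogenous chimeric NR-Gal4 proteins; reporter mRNA quantified after 24 h compound exposure by RT-PCR, fluorescent labelling, HpaI digestion and capillary electrophoresis; gain-of-signal fitted versus DMSO baseline.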

The target of test [6] is Nuclear receptor subfamily 1 group I member 2 (Homo sapiens) (UniProt O75469). Briefly: ATG_PXR_TRANS: Attagene TRANS-FACTORIAL HepG2 Assay for human Pregnane X Receptor (PXR) (AID 2283008). In short, it runs like this: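 Multiplexed TRANS reporter panel in HepG2; this component tracks PXR-Gal4-driven reporter mRNA after 24 h dosing, measured by RT-PCR with capillary electrophoresis fluorescence, fitted against DMSO.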
Nuclear receptor subfamily 1 group I member 2 (Homo sapiens), sequence (O75469 whole entry, looked up, the tested form may be a part): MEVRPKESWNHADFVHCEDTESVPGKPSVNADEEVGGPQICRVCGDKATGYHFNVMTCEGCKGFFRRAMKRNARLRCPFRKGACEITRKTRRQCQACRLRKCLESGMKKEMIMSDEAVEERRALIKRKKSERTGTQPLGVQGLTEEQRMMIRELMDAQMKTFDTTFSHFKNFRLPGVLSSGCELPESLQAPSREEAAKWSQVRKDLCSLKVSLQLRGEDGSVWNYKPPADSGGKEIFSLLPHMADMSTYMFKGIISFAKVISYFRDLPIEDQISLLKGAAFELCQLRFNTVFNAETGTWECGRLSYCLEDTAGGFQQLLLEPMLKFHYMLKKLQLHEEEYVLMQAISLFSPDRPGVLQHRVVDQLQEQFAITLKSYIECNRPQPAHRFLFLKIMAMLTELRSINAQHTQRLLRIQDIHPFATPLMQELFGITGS

Test [7] addresses human RAR-related Orphan Receptor beta (RORb), RORB (gene 6096) (UniProt Q92753). The test is described as follows: ATG_RORb_TRANS: Attagene TRANS-FACTORIAL HepG2 Assay for human RAR-related Orphan Receptor beta (RORb) (AID 2283010). In short, it runs like this: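 Transfect HepG2 with multiple GAL4-UAS reporter transcription units; dose chemicals for 24 h; isolate RNA, reverse-transcribe and PCR-amplify reporter sequences; label, digest and resolve fragments by capillary electrophoresis; fit increases relative to DMSO.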

Test [8] has as its target human Retinoic Acid Receptor beta (RARb), RARB (gene 5915) (UniProt P10826). Briefly: ATG_RARb_TRANS: Attagene TRANS-FACTORIAL HepG2 Assay for human Retinoic Acid Receptor beta (AID 2283004). Put shortly:
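Transient transfection of HepG2 with multiple reporter units → chemical dosing, 24 h → total RNA isolation → RT with oligo(dT) → reporter-specific PCR, 6-FAM primer extension, HpaI digest → capillary electrophoresis. Positive direction vs DMSO control.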

Test [9] has as its target Retinoic acid receptor alpha (Homo sapiens) (UniProt P10276). Briefly: ATG_RARa_TRANS: Attagene TRANS-FACTORIAL HepG2 Assay for human Retinoic Acid Receptor alpha (RARa) (AID 2283005). In short, it runs like this:
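HepG2 transiently transfected with multiplex GAL4-UAS reporter units including a human RARa–GAL4 chimera; 24 h compound exposure. Reporter mRNA quantified by RT-PCR, 6-FAM labeling and capillary electrophoresis; gain of signal versus DMSO.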

Test [10] addresses human Retinoic Acid Receptor gamma (RARg), RARG (gene 5916) (UniProt P13631). The test is described as follows: ATG_RARg_TRANS: Attagene TRANS-FACTORIAL HepG2 Assay for human Retinoic Acid Receptor gamma (RARg) (AID 2283009). In short, it runs like this: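 TRANS format measured activity of exogenous NR-GAL4 fusion (RARg) in transfected HepG2 liver cells after 24 h dosing. Induced reporter RNA was detected by RT-PCR/capillary electrophoresis fluorescence, analysed in the positive direction against DMSO.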

human Peroxisome Proliferator-activated Receptor delta (PPARd), PPARD (gene 5467), sequence (Q03181 whole entry, looked up, the tested form may be a part): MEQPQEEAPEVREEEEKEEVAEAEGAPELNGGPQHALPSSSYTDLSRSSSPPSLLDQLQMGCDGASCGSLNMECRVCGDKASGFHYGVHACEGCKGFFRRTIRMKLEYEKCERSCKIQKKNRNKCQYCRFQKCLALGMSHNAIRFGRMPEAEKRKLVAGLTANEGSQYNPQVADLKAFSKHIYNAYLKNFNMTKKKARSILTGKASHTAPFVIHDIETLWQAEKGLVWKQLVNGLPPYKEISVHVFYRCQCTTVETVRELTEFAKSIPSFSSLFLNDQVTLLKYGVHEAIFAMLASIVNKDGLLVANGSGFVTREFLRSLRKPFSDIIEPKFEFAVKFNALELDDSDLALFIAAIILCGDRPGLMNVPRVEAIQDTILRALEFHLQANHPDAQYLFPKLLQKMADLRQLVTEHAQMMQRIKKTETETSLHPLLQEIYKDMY
human RAR-related Orphan Receptor beta (RORb), RORB (gene 6096), sequence (Q92753 whole entry, looked up, the tested form may be a part): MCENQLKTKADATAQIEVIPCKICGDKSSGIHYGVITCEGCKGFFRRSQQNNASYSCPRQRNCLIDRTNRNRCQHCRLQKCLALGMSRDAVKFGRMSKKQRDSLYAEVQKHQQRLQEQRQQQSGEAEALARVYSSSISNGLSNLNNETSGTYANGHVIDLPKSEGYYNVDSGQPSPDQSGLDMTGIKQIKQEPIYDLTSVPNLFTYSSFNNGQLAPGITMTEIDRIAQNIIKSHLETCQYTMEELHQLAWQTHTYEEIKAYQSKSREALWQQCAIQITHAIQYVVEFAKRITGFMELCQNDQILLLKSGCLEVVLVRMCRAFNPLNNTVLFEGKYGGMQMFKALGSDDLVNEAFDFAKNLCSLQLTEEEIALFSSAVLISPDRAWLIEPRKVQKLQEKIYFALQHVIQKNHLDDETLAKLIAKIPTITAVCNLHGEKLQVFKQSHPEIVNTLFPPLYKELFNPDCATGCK
human Retinoic Acid Receptor beta (RARb), RARB (gene 5915), sequence (P10826 whole entry, looked up): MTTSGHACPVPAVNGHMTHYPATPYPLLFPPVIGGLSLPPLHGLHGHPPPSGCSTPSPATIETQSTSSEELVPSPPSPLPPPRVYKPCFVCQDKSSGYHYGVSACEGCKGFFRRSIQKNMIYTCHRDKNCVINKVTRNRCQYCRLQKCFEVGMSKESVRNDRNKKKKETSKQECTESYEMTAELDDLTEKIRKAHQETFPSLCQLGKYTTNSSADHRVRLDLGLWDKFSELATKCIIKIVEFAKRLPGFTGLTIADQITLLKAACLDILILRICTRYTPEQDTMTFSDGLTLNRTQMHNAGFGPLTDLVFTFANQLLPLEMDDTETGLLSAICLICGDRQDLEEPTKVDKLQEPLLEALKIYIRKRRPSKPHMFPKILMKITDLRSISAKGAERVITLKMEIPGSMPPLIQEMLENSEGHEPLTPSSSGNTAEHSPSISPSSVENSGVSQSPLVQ
Retinoic acid receptor alpha (Homo sapiens), sequence (P10276 whole entry, looked up, the tested form may be a part): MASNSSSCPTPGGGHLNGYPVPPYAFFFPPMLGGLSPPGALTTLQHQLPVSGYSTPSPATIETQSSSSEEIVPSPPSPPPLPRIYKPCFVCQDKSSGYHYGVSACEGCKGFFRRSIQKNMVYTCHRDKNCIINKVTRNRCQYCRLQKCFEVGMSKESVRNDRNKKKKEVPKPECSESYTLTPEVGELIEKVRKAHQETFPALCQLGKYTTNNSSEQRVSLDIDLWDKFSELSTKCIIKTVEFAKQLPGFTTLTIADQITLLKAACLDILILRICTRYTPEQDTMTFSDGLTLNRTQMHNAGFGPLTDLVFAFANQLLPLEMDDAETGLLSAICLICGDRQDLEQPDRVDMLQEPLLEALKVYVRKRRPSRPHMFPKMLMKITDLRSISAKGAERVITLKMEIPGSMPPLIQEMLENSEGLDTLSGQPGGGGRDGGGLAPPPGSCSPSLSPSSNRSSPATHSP
Peroxisome proliferator-activated receptor gamma (Homo sapiens), sequence (P37231 whole entry, looked up, the tested form may be a part): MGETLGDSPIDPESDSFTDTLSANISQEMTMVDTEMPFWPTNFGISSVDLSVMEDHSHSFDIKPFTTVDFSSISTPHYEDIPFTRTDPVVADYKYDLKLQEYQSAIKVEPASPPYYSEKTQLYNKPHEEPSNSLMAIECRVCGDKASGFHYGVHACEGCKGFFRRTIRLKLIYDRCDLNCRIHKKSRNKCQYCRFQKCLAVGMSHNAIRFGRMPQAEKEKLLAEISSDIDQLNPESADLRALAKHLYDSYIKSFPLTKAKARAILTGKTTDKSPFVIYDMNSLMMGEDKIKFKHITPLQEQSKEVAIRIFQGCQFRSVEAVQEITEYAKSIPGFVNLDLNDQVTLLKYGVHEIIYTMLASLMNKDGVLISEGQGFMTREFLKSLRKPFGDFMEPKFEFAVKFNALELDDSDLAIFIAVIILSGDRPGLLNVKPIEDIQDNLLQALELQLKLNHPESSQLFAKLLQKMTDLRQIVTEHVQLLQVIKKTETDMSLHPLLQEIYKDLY
human Retinoic Acid Receptor gamma (RARg), RARG (gene 5916), sequence (P13631 whole entry, looked up, the tested form may be a part): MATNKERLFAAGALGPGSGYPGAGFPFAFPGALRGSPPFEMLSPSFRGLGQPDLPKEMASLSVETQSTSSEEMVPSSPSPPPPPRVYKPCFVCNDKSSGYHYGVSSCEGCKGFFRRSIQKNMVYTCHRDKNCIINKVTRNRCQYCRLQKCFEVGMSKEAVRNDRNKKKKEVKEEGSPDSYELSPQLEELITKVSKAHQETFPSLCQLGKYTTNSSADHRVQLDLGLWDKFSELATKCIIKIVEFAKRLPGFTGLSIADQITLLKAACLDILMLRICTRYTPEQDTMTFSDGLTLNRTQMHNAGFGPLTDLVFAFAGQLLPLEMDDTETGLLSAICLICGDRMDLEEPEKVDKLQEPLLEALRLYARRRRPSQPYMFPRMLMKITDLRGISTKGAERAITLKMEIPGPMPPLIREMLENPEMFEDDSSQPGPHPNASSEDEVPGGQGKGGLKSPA

Regarding `CCOS(=O)(=O)OCC`, the molecule was classed as inactive in test [1], in [2] and in test [3].

For orientation: AC50 means the concentration at which the activity in the assay is half-maximal. Take `ClC(Cl)=C(c1ccc(Cl)cc1)c1ccccc1Cl`: the molecule was called inactive in test [1], in test [4], in test [5] and in [7]. For the same molecule, the AC50 was 28.7 µM (active) in test [2], 11.7 µM (active) in [3] and 2.27 µM (active) in test [6].

With `COC(=O)C(F)(F)C(F)(F)OC(F)(C(F)(F)F)C(F)(F)OC(F)=C(F)F` (stereo unspecified), the concentration at half-maximal activity (AC50) in test [1] was 8.47 µM (active) and 26 µM (active) and 10.1 µM (active); in test [5], 124 nM (active) and 241 nM (active) and 127 nM (active); in test [6], 6.57 µM (active) and 19.5 µM (active) and 5.88 µM (active). The result in test [2], in test [8], in test [3] and in test [7] was inactive.

With `N#Cc1c(-c2ccc(Cl)cc2)[nH]c(C(F)(F)F)c1Br`, the molecule was called inactive in test [1], in test [4], in test [2], in [8], in test [9] and in test [10]. In addition, the outcome in test [7] was inactive. Further, the AC50 in test [3] is 0.393 µM (active); in test [5] it was 573 nM (active); in [6] it was 0.585 µM (active).

Consider `ClC(Cl)c1ccccc1`, for which the result in [1], in [2], in test [9], in test [3], in test [6] and in test [7] was inactive.

`CC(=O)c1ccc(-c2ccccc2)cc1`: the result in [1], in test [4] and in test [5] was inactive. In test [6], the AC50 was 24.7 µM (active).

Consider `CCOC(=O)c1ccccc1C(=O)OCC`, for which the result in [1], in test [2], in test [8], in [3] and in [6] was inactive.

`[N-]=[N+]=[N-]`: the molecule was called inactive in [1], in test [4], in test [2] and in test [3].

Turning to `NC(=O)C(F)(F)C(F)(F)F`, the outcome in test [1], in [2], in test [8], in test [9], in [3] and in test [6] was inactive.

Regarding `CCCCOCCOP(=O)(OCCOCCCC)OCCOCCCC`, the molecule was called inactive in test [1], in test [4], in test [2], in test [8], in [9] and in [3]. In addition, the result in test [6] and in test [10] was inactive. The AC50 in test [5] is 58700 nM (active).
